Records with an inconclusive call do not appear. Entries that show only a call come without a potency. The source made the active and inactive calls. The call rests on the fitted dose curve; in most records, active means well fitted activation curve with a large enough effect in the signal ratio in the repeat runs (not every such curve was filed as active); inconclusive means weak or mixed curves; inactive means flat fitted curve, though single readings scatter; the % refers to the signal ratio.
Assay: qHTS assay to identify small molecule agonists of H2AX (AID 1224845)
Settings: CHO-K1 phospho-H2AX Ser139 HTRF, 3 h; series mostly up to 154 µM
Text: National Center for Advancing Translational Sciences [NCATS]
NIH Chemical Genomics Center [NCGC]
U.S. Environmental Protection Agency [EPA]
National Institutes of Environmental Health Sciences [NIEHS]
National Toxicology Program [NTP]
U.S. Food and Drug Administration [FDA]
HTRF phospho-H2AX (Ser139) assay (Cisbio Bioassays, US) enables the quantitative detection of the histone variant H2AX when phosphorylated on serine 139. When double-stranded DNA breaks, either by ionizing radiation or endogenous physiological processes, H2AX becomes phosphorylated at Ser139. This phospho-Ser139 serves as a sensitive biomarker for the detection of such breaks, localizing the site of DNA repair. So, HTRF phospho-H2AX Ser139 is a pertinent assay to study genome stability, the cell cycle, DNA repair, and it serves as a biomarker for cancer, and to understand aging. Wild type CHO-K1 cells were used to identify the inducers of Phospho-H2AX Ser 139 from the Tox21 10K compound collections.
Tox21 Assay Protocol Summary:
The CHO-K1 cells suspended in culture medium containing 10% FBS were dispensed at 1000 cells/ 3 ul/well in 1536-well white wall/solid bottom plates (Greiner Bio-One North America, NC) using a Multidrop Combi (Thermo Fisher Scientific Inc., Waltham, MA). After the assay plates were incubated at 37C overnight, 23 nl of compounds at 15 concentrations (from 5-48 columns) or positive control (from 1 to 4 columns) were transferred to the assay plates using a Pintool station (Wako, San Diego, CA) into each well resulting in a final DMSO concentration of 0.76%. After 3hr incubation at 37C, 1 uL/well Supplemented Lysis buffer (diluted 100 fold blocking reagent in lysis buffer) (HTRF Phospho-H2A.X (S139) Assay kit from Cisbio US Inc., Bedford, MA) was added using a Flying Reagent Dispenser (FRD) (Aurora Discovery, CA). After 10sec spin at 1000 rpm in a plate centrifuge, the assay plates were incubated at room temperature for 30 min. Then followed by the addition of 1 uL/well detection buffer (containing a mixture of two antibodies, one labeled with cryptate, Anti pH2AX (S139)-K and another labeled with d2, Anti H2AX-d2) using FRD. After incubation at room temperature for 24 hr, the time resolved fluorescence at excitation 320 nm and emissions at 665 nm and 620 nm was measured using an Envision plate reader (PerkinElmer, Waltham, MA).
With `COP(=S)(OC)Oc1c(Cl)cc(C)cc1Cl` the Potency was “inactive”. In the case of `ClCC(Cl)Cl`, the Potency is reported as “inactive”. With `COC(=O)c1ccccc1S(=O)(=O)NC(=O)Nc1nc(C)cc(C)n1` the Potency was “inactive”. For `CC1=C(C(=O)Nc2ccccc2)S(=O)(=O)CCO1`, the Potency was “inactive”. With `C[C@H]1CCC[C@H](O)CCCCCc2cc(O)cc(O)c2C(=O)O1` the Potency was “inactive”. For `CCOC(=O)CP(=O)(OCC)OCC`, the Potency was “inactive”. In the case of `COC(=O)C(C)Oc1ccc(Oc2ccc(Cl)cc2Cl)cc1` (stereo not given), the Potency is reported as “inactive”. For `NC(=O)c1cc([N+](=O)[O-])cc([N+](=O)[O-])c1`, the Potency was “inactive”. With `CCCSC(=O)N(CCC)CCC` the Potency was “inactive”. With `CCCSC(=O)Cl` the Potency was “inactive”. With `CCOC(=O)/C=C(C)/C=C/C[C@@H](C)CCCC(C)C` the Potency was 113 µM (active). With `CCCCc1c(C)nc(NCC)[nH]c1=O` the Potency was “inactive”. With `N#CC(O)c1ccccc1` (stereo not given) the Potency was “inactive”. For `Cc1coc2c1CCC(C)C2` (stereo not given), the Potency was “inactive”. For `CNC(=O)Oc1c(C(C)(C)C)cc(C)cc1C(C)(C)C`, the Potency was “inactive”. With `CCN(CC)c1nc(C)cc(OP(=S)(OC)OC)n1` the Potency was “inactive”. For `CCOP(=S)(OCC)Oc1cc(-c2ccccc2)on1`, the Potency was “inactive”. For `CCC/C(=N\OCC)C1=C(O)CC(CC(C)SCC)CC1=O` (stereo not given), the Potency was “inactive”. For `CCC(=O)C(CCN(C)C)(c1ccccc1)c1ccccc1`, the Potency was “inactive”. In the case of `CCC(=O)c1ccccc1`, the Potency is reported as “inactive”. In the case of `NC(=O)O`, the Potency is reported as “inactive”. In the case of `Nc1c(Br)cc([N+](=O)[O-])cc1[N+](=O)[O-]`, the Potency is reported as “inactive”. In the case of `CC(COc1ccc(Oc2ccccc2)cc1)Oc1ccccn1` (stereo not given), the Potency is reported as “inactive”. For `Oc1c(Cl)cccc1Cl`, the Potency was “inactive”. In the case of `CCOP(=S)(OCC)Oc1ncn(-c2ccccc2)n1`, the Potency is reported as “inactive”. For `CCCCOC(=O)c1ccccc1C(=O)O`, the Potency was “inactive”. For `CCCCOC(=O)c1ccccc1N`, the Potency was “inactive”. With `CNC(=O)N(C)c1nc2ccccc2s1` the Potency was “inactive”. With `CC(C)CC(N(C)C)C1(c2ccc(Cl)cc2)CCC1` (stereo not given) the Potency was “inactive”. With `[Cl][Sn]([Cl])([Cl])[Cl]` the Potency was “inactive”. In the case of `CC(C1CC1)C(O)(Cn1cncn1)c1ccc(Cl)cc1` (stereo not given), the Potency is reported as “inactive”. For `CN1C[C@@H](NS(=O)(=O)N(C)C)C[C@@H]2c3cccc4c3c(cn4C)C[C@H]21`, the Potency was “inactive”. In the case of `N#Cc1c(Cl)cccc1Cl`, the Potency is reported as “inactive”. With `CCOC(=O)NC(=S)Nc1ccccc1NC(=S)NC(=O)OCC` the Potency was “inactive”. In the case of `CN/C(=N\[N+](=O)[O-])NCC1CCOC1` (stereo not given), the Potency is reported as “inactive”. In the case of `CCS(=O)(=O)CCSP(=O)(OC)OC`, the Potency is reported as “inactive”. In the case of `Nc1cc2c3c(c1)C(c1ccccc1)=N[C@@H](NC(=O)c1cccnc1)C(=O)N3CC2`, the Potency is reported as “inactive”. For `Cc1ncsc1CCCl`, the Potency was “inactive”. With `Cc1ncc(CNC(=O)N(CCCl)N=O)c(N)n1` the Potency was “inactive”. With `OC(c1ccccc1)(c1ccccc1)C1CCNCC1` the Potency was “inactive”.
Potency means the concentration at half of the fitted maximal effect.
